PHOSPHO1 block = inhibitors of human PHOSPHO1 phosphatase. inhibition, % at 13.3 µM. actives 1.1% (n = 290,000). recombinant PHOSPHO1, absorbance phosphatase assay; in the data active = inhibition above about 60%
eIF4H inh = inhibitors of RNA binding by human eIF4H. Q15056. AID 2012. actives 0.94% (n = 290,000). eIF4H fluorescence polarization binding assay. inhibition, % at 35 µM;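 note: calls also rest on retests at 20 µM and on dose response follow-up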
APOBEC3G inh = APOBEC3G (human) deaminase inhibition | actives 0.28% (n = 330,000) | Q9HC16 | inhibition, % at 20 µM | recombinant A3G, ssDNA deamination FAM/TAMRA fluorescence;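 active = inhibition of at least 40% at 20 µM, with no more than 30% in the related APOBEC3A deaminase screen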;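 note: plate controls were DMSO wells with A3G for no effect and wells lacking A3G enzyme for full effect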
Target sequence (Q9HC16 whole entry, looked up): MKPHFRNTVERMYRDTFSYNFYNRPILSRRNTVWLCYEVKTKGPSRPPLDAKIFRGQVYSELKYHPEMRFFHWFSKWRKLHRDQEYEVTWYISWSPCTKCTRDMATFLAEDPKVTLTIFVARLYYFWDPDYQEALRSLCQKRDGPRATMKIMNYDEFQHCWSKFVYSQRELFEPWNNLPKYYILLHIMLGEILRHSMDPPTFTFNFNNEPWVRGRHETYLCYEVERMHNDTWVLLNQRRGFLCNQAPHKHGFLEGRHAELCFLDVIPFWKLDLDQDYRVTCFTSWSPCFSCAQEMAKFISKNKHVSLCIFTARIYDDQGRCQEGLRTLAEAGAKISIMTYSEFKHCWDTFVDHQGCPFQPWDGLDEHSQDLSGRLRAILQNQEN
MLLE-PAM2 inh = blocks PAM2 peptide binding to the PABP1 MLLE domain | inhibition, % at 20 µM | P11940 | actives 0.36% (n = 360,000) | GST-MLLE / FITC-PAM2 fluorescence polarization; in the data active = inhibition above about 35%, passing the limit was not always enough;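 note: plate controls were DMSO wells with GST-MLLE for no effect and wells lacking GST-MLLE protein for full effect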
A3A deaminase = blocks human APOBEC3A ssDNA deamination | AID 493011 | inhibition, % at 20 µM | actives 0.41% (n = 330,000) | recombinant A3A, FAM/TAMRA ssDNA deamination fluorescence;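 active = at least 40% inhibition at 20 µM here, with at most 30% in a related deaminase screen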;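 note: plate controls were A3A with DMSO for no effect and wells lacking A3A enzyme for full effect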
PABP FP inh = PABP-poly(A) binding inhibition; P11940; PABP-poly(A) RNA binding, fluorescence polarization; calls only at 35 µM; actives 1% (n = 290,000); AID 2014;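 note: calls also rest on retests at 20 µM and on dose response follow-up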
An asterisk follows results filed as active; i = inactive; u = inconclusive; x = not tested or not shown; + = active, no number; ! = repeats disagree. Hits are enriched below; roughly 2.6% of the tested compounds scored in any of these assays. Unless noted, the rule behind the calls is not given here.

SMILES	PHOSPHO1 block	eIF4H inh	APOBEC3G inh	MLLE-PAM2 inh	A3A deaminase	PABP FP inh
O=C1C=C(c2ccccc2Oc2ccccc2)C[C@@H](c2ccc(F)cc2)C1	x	x	x	-4.9	x	x
O=C1CN(C(=O)c2ccccc2Br)C(c2ccc(F)cc2)c2cc(F)ccc2N1 (stereo unspecified)	38.1	5.8	-6.1	-1.6	-3.2	i
OCCOCCN1CCN(C2=Nc3ccccc3Sc3ccccc32)CC1	15.1	-7.4	-6.5	-2.9	-0.2	i
COc1ccc(NC(=O)/C=C/c2c(Cl)nc3ccccn23)cc1	26.5	1.5*	-4.8	-13.2	-1.2	+
CC(=O)NC(=S)c1c(N)n(Cc2ccccc2)c(=O)n(C)c1=O	-41.5	-10.9	-5.3	x	-5.4	i
COc1ccc(-n2c(SCC(=O)NCC3CCCO3)nc3ccccc32)cc1 (stereo unspecified)	77.7*	77.6	-3.6	-62.3	-1.3	i
NC(=O)CN1CCN(CCN2C(=O)c3cccc4cccc(c34)C2=O)CC1	30.2	0.6	-4.0	6.4	5.5	i
O=C(CC1C(=O)NCCN1Cc1ccc(-c2ccccc2)cc1)NCC1CC1 (stereo unspecified)	60.1*	4.1	-8.4	18.9	7.4	i
COC(=O)[C@@]1(Cc2ccccc2)[C@H]2C(=O)N(Cc3ccccc3)C(=O)[C@H]2[C@H]2CN=C(SCC(=O)c3ccccc3)N21	x	x	1.0	18.9	-1.6	x
Oc1ccc(O)c(Cc2nc3ccccc3s2)c1	-7.6	82.4*	-5.0	-4.0	0.2	+
O=C(CSC1=NS(=O)(=O)c2cc(F)ccc2N1)NCc1ccccc1	x	x	-6.5	-6.8	-0.8	x
[O-]/[N+](=C\C=C\c1ccccc1)c1ccccc1	20.3	1.1*	-2.5	-0.1	0.7	+
Cc1cc(C(=O)NN)c(C)o1	61.2*	-3.7	-5.8	2.8	1.3	i
COc1ccc(-n2nc(C(=O)NCc3ccco3)c3ccccc3c2=O)cc1	1.7	-9.8	-2.7	-3.8	0.3	i
COc1ccccc1NC(=O)CN1CC(=O)Nc2ccccc21	21.0	-9.1	-1.3	-11.6	5.6	+
Cc1ccc[n+](CC(=O)Nc2ccc(C)c(C)c2)c1	4.2	2.8	-5.9	-14.4	-6.3	i
Cc1cc(C)cc(-n2c(C)cc(/C=N\NC(=O)COc3cccc4cccnc34)c2C)c1	3.4	-3.9	-7.0	-13.6	3.3	i
Cc1ccc2nc3c(cc(C#N)c(=O)n3CC3CCCO3)c(=O)n2c1 (stereo unspecified)	28.8	31.9*	x	x	x	+
N#C/C(=C\c1ccc(OC(=O)c2ccc(Br)s2)cc1)c1nc2ccccc2[nH]1	-13.2	27.2	x	4.1	x	i
Cn1c(SCC(=O)NCc2cccs2)nnc1-c1ccncc1	68.8*	-8.3	-7.0	-14.7	0.1	i
Cc1ccc(S(=O)(=O)N2CCCN(C(C)c3nc4ccccc4c(=O)[nH]3)CC2)cc1 (stereo unspecified)	x	x	-1.7	10.5	3.8	x
Cc1ccc(-n2c(SCC(=O)N/N=C/c3c(C)nn(-c4ccccc4)c3C)nc3ccccc3c2=O)cc1	-24.5	-3.9	-12.2	38.2*	1.0	i
C[C@H](Nc1ncnc2sc3c(c12)CCC3)C(=O)O	66.4*	-1.2	-6.1	13.7	3.3	i
COC(=O)c1ccccc1NC(=O)CSc1nc2ncccc2[nH]1	64.3*	-4.1	-7.1	-29.1	3.3	i
CCCc1nnc(NC(=O)CN2C(=O)c3ccccc3C2=O)s1	85.8*	0.6	-11.8	-6.4	-0.7	i
SMILES	PHOSPHO1 block	eIF4H inh	APOBEC3G inh	MLLE-PAM2 inh	A3A deaminase	PABP FP inh
S=c1[nH]c(-c2ccccc2)cn1/N=C/c1cccs1	33.4	-2.1	3.1	11.1	-2.5	i
Cc1cn([C@H]2C[C@H](O)[C@@H](/C=C/C(=O)NCc3ccc4c(c3)OCO4)O2)c(=O)[nH]c1=O	x	x	x	-9.5	x	x
Cc1ccc(CNC(=O)CSc2nccn(-c3ccc(C)c(F)c3)c2=O)cc1	x	x	-0.6	40.9*	1.5	x
CC(C)N1CCC1(C)C(=O)Nc1nc2ccccc2[nH]1 (stereo unspecified)	x	x	x	-1.8	x	x
CC(OC(=O)c1cccc(-n2cnnn2)c1)C(=O)Nc1cccc(Cl)c1 (stereo unspecified)	x	x	-0.6	-2.6	2.8	x
O=c1cc(-c2ccc(O)cc2)oc2c(O)c(O)c(O)c(O)c12	37.7	90.6*	1.2	-29.2	29.2	+
O=C(CSCCO)Nc1cccc(C(F)(F)F)c1	5.5	-1.7	-3.4	1.9	-1.4	i
O=c1/c(=C/c2ccco2)sc2nc(-c3ccccc3Br)nn12	97.8*	44.9*	7.0	5.4	21.8	+
O=c1c2ccccc2ncn1CCCSc1ccccc1	-5.3	105.8*	-2.3	-2.1	-1.6	+
O=C(NC(=S)N1CCCCCC1)c1ccccc1Cl	-5.1	-4.0	-4.0	44.0*	-3.7	i
CCn1c(=S)ccc2ccc(OC)cc21	27.6	0.7	3.6	-30.5	-0.2	i
Cc1ccc(N2C(=S)NC3c4cc(Cl)ccc4OC2(C)C3C(=O)N(C)C)cc1 (stereo unspecified)	-1.1	-0.8	-12.9	44.0*	-3.0	i
CN(C(=O)c1ccc(Br)o1)C1CCCCC1	-4.0	6.4	-5.1	-1.1	-2.4	i
COc1ccc(CN(Cc2ccc(C(=O)O)cc2)C(=S)Nc2cccc(C)c2)cc1OC	-6.7	-3.7	-5.2	-33.5	-10.3	i
O=C(NCc1ccccc1)c1ccc2nc(-c3ccco3)c(-c3ccco3)nc2c1	42.3	107.6*	86.4	18.5	91.3	+
CCOC(=O)CC(=O)CSc1nc(-c2ccc3c(c2)OCO3)cc(C(F)(F)F)c1C#N	31.5	u	-4.4	5.1	-2.4	+
CC(C)CN1CCN(Cc2ccc(CN3CCCCC3)s2)CC1CCO (stereo unspecified)	19.5	62.7*	-5.4	-0.5	-1.2	+
CCOC(=O)C1CCCN(C(=O)c2ccc3c(c2)C(C)(C)CCC3(C)C)CC1 (stereo unspecified)	x	x	x	9.2	x	x
O=C(O)c1cc(-c2ccco2)nn1-c1ccc(Cl)cc1	27.5	80.3	x	-1.1	x	i
COc1cc(C=C(c2nc3ccccc3s2)c2nc3ccccc3s2)cc(OC)c1O	-14.7	52.3*	0.5	-31.0	8.2	+
CCOC(=O)N1CCN(C(=O)Cc2ccccc2OC)CC1	x	-5.8	-5.8	17.2	-3.5	i
